Screening results (PubChem BioAssay)
Pf growth 48h = inhibits P. falciparum growth in the first generation, 48 h. hit rate 5.9% among 310,000. AID 504832. P. falciparum luciferase growth in erythrocytes, 48 h. Potency, µM (titrated, usually from 28.7 µM), without a hit: at the highest dose activity change, negative = inhibition, actives largely listed as inhibitors; further: on the % scale 0 is the no-effect control and ±100 the full control effect
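Luciferase-expressing P. falciparum in infected erythrocytes (2% hematocrit, 0.1% parasitemia final) in RPMI 1640/0.5% Albumax were exposed to compound for 48 hours at 37 C, 5% CO2; growth read as luminescence.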
AMA1 RON2 block = inhibitors of Plasmodium falciparum AMA1-RON2 interaction; hit rate 0.2% among 360,000; AlphaScreen AMA1-biotinylated RON2 peptide binding; AID 720542; Potency, µM (top dose mostly 58.2 µM), for inactives: at the highest dose activity change, negative = inhibition, usual class: inhibitors;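 further: 0% = vehicle wells and -100% = peptide control; nearly all actives have a fitted effect of over 45% in size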
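AMA1 (3D7) with his tag at 25 nM final met compounds first, then biotinylated RON2 peptide at 25 nM; detection used donor plus acceptor beads, 10 µg/mL apiece, read by AlphaScreen after 30 min at room temperature.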
Pf growth 96h = inhibits malaria parasite growth, 96 h; Potency, µM (series often up to 28.7 µM), inactives show at the top dose activity change, negative = inhibition, actives largely listed as inhibitors; P. falciparum luciferase reporter growth, 96 h; hit rate 6.9% among 320,000; further: on the % scale 0 is the no-effect control and ±100 the full control effect
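P. falciparum expressing integrated firefly luciferase grown in erythrocytes (2% hematocrit, 0.05% parasitemia final) with compounds for 96 hours at 37 C, 5% CO2. Growth inhibition read as loss of luminescence after adding luciferase detection reagent.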
NS1 function inh = blocks influenza NS1 protein function | Potency, µM (titrated, usually from 46.1 µM), without a hit: at the top dose activity, positive = more growth | hit rate 0.4% among 270,000 | AID 2326; calls by dose curve; further: actives are rising curves; nearly all actives have a fitted effect of over 50% in size
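Read-out: OD600 growth recovery of NS1-expressing budding yeast. Cells grown overnight at 30C in -URA glucose medium, washed, resuspended and diluted 1:100 in 2% galactose assay medium, pH 6.0. Same strain lacking NS1 served as positive control.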
HCV inh = inhibitors of hepatitis C virus infection; Huh7.5.1 HCVcc-Cre infection, luciferase reporter, 44 h; Potency, µM (series often up to 41.8 µM), for inactives: at the top dose activity change, negative = inhibition, actives largely listed as inhibitors; hit rate 3.4% among 340,000; AID 651820; further: on the % scale 0 is the no-effect control and ±100 the full control effect
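Seed cells (1,000/well) for 4 h; treat with compound and infect with HCVcc-Cre, moi about 0.5. Incubate 44 h, then detect luciferase activity.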
SARS PLpro yeast = inhibitors of SARS-CoV papain-like protease in yeast; S. cerevisiae expressing SARS-CoV PLpro, growth rescue; Potency, µM (top dose mostly 32.9 µM), without a hit: at the top dose activity, positive = growth rescue, actives largely listed as activators; hit rate 0.19% among 330,000; AID 485353; calls by dose curve; further: 0% is about no effect; nearly all actives have a fitted effect of over 55% in size
Starred values were filed as active, the others as inactive; [ ] = another dose, or the depositor's remark. A selection: hits, their analogues and other compounds. The true share with any hit is near 12%. Unless noted, the call rests on the fitted dose curve; in most records, active means well fitted curve in the direction sought with a large enough effect; inconclusive means small, poorly fitted or top-dose-only effect, or another doubt; inactive means no such curve, though single readings can be large; an effect the other way counts as inactive or inconclusive. Potency means the concentration at half of the fitted maximal effect.

What do the screens show for `Cc1nc2ccccc2c(=O)n1C1CCCCCC1`?
Pf growth 48h: inconclusive; AMA1 RON2 block: 0%; Pf growth 96h: 20%; NS1 function inh: -8%; HCV inh: 1%; SARS PLpro yeast: 4%

How did CCOc1ccccc1NC(=O)CSc1nnc(Cc2cccn2C)n1-c1ccc(F)cc1 do in these assays?
Pf growth 48h: 5.9µM*; AMA1 RON2 block: -7%; Pf growth 96h: -26%; NS1 function inh: -30%; HCV inh: inconclusive; SARS PLpro yeast: -9%

Results for N/C(=N\OS(=O)(=O)c1ccccc1)c1cccnc1 ?
Pf growth 48h: 11%; AMA1 RON2 block: 3%; Pf growth 96h: 155%; NS1 function inh: 24%; HCV inh: 14%; SARS PLpro yeast: 15%

Results for COc1ccc2c(c1OC)C(=O)N1c3ccccc3C(=O)N(c3ccccc3F)C21 (stereo unspecified) ?
Pf growth 48h: 10µM*; AMA1 RON2 block: 0%; Pf growth 96h: 12µM*; NS1 function inh: -2%; HCV inh: inconclusive; SARS PLpro yeast: -10%

Results for C(=N\NC1=NCCN1)/c1ccncc1 ?
Pf growth 48h: -11%; AMA1 RON2 block: -12%; Pf growth 96h: inconclusive; NS1 function inh: 13%; HCV inh: 7%; SARS PLpro yeast: 3%

What do the screens show for `CSc1ccccc1OCc1cc(C(=O)N2CCN3CCCC3C2)no1` (stereo unspecified)?
Pf growth 48h: 8%; AMA1 RON2 block: 2%; Pf growth 96h: inconclusive; NS1 function inh: -1%; HCV inh: -8%; SARS PLpro yeast: 1%

How did Cc1ccc(C2=CN(Cc3ccccc3)CCC2=O)cc1 do in these assays?
AMA1 RON2 block: 0%; HCV inh: inconclusive; SARS PLpro yeast: -3%

Results for Cc1ccc2c(c1C)NC(C)CC2C (stereo unspecified) ?
Pf growth 48h: 13µM*; AMA1 RON2 block: -7%; Pf growth 96h: inconclusive; NS1 function inh: 3%; HCV inh: 3%; SARS PLpro yeast: -1%

What do the screens show for `COc1ccc(-c2noc(CNC(=O)CCCN3C(=O)[C@H]4CC=CC[C@H]4C3=O)n2)cc1`?
Pf growth 48h: 6%; AMA1 RON2 block: 21%; Pf growth 96h: -36%; NS1 function inh: -3%; HCV inh: -10%; SARS PLpro yeast: -2%

What do the screens show for `O=C(CN1C(=O)NC2(CCCc3ccccc32)C1=O)NCc1cccs1` (stereo unspecified)?
Pf growth 48h: -1%; AMA1 RON2 block: 0%; Pf growth 96h: 12%; HCV inh: 2%; SARS PLpro yeast: 7%

How did CCc1cc(C(=O)NC2CCCN(Cc3ccccc3F)C2)n(C)n1 (stereo unspecified) do in these assays?
Pf growth 48h: 3%; AMA1 RON2 block: -4%; Pf growth 96h: inconclusive; NS1 function inh: -6%; HCV inh: 8.9µM*; SARS PLpro yeast: 3%

What do the screens show for `COC(=O)c1cc(=O)n(Cc2cccs2)c(=NCc2cccs2)s1`?
Pf growth 48h: 3%; AMA1 RON2 block: -1%; NS1 function inh: 5%; SARS PLpro yeast: -2%

What do the screens show for `CC(=O)Oc1ccc(C23c4ccccc4C2(OC(C)=O)c2cc(OC(C)=O)ccc23)cc1` (stereo unspecified)?
AMA1 RON2 block: 25%; HCV inh: 11µM*

Results for OCCN1CCN(Cc2cc(Cl)c3cccnc3c2O)CC1 ?
AMA1 RON2 block: -95%; Pf growth 96h: inconclusive; NS1 function inh: -50%; HCV inh: inconclusive; SARS PLpro yeast: 18µM*

How did Cc1cc(C(=O)CN2C(=O)C(=O)N(Cc3ccccc3)C2=O)c(C)n1CC1COc2ccccc2O1 (stereo unspecified) do in these assays?
Pf growth 48h: inconclusive; AMA1 RON2 block: -10%; Pf growth 96h: inconclusive; HCV inh: 11µM*; SARS PLpro yeast: -1%

Results for CCc1ccc(-c2nc(CN3CCCC(C(=O)NCCc4ccc(OC)c(OC)c4)C3)c(C)o2)cc1 (stereo unspecified) ?
Pf growth 48h: inconclusive; AMA1 RON2 block: -9%; Pf growth 96h: inconclusive; NS1 function inh: -9%; HCV inh: 8.9µM*; SARS PLpro yeast: -6%

Results for CC(C)OCCCNC(=O)Cn1ccc2cc(S(=O)(=O)N3CCCCC3)ccc21 ?
Pf growth 48h: inconclusive; AMA1 RON2 block: 16%; Pf growth 96h: -19%; NS1 function inh: -6%; HCV inh: -11%; SARS PLpro yeast: 2%

How did O=S(=O)(NCc1cccs1)c1ccc(Br)cc1 do in these assays?
Pf growth 48h: 3%; AMA1 RON2 block: 7%; Pf growth 96h: 0%; NS1 function inh: -2%; HCV inh: 5%; SARS PLpro yeast: 7%

How did CCOC(=O)c1c(NC(C)=O)sc(/C(C)=N/Nc2ccc(C(=O)O)cc2)c1C do in these assays?
Pf growth 48h: -7%; AMA1 RON2 block: 2%; Pf growth 96h: 22%; NS1 function inh: -2%; HCV inh: inconclusive; SARS PLpro yeast: 2%

Results for Cc1cc(C)cc(NC(=O)c2cccn2-c2ncc(C(F)(F)F)cc2Cl)c1 ?
Pf growth 48h: inconclusive; AMA1 RON2 block: -13%; Pf growth 96h: 13µM*; NS1 function inh: -10%; HCV inh: 4%; SARS PLpro yeast: -11%

How did Cc1c(C(=O)N2CCOCC2)oc2ccc(Br)cc12 do in these assays?
Pf growth 48h: -7%; AMA1 RON2 block: -3%; Pf growth 96h: 14%; HCV inh: -18%; SARS PLpro yeast: 3%

What do the screens show for `CC(=O)c1c(C)[nH]c(C(=O)OCC(=O)Nc2cccc(S(=O)(=O)N3CCCC3)c2)c1C`?
Pf growth 48h: 5.9µM*; AMA1 RON2 block: -4%; Pf growth 96h: 0.83µM*; NS1 function inh: 16%; HCV inh: inconclusive; SARS PLpro yeast: -6%

How did CCCC(=O)N1CCN(c2ccc(NC(=S)NC(=O)c3cccc(C)c3)cc2)CC1 do in these assays?
Pf growth 48h: inconclusive; AMA1 RON2 block: -6%; Pf growth 96h: 36%; NS1 function inh: 3%; HCV inh: 7.1µM*; SARS PLpro yeast: 0%

What do the screens show for `COc1cc(-c2nnc(SCC(=O)c3cc(C)n(CC4CCCO4)c3C)o2)cc(OC)c1OC` (stereo unspecified)?
Pf growth 48h: 8.3µM*; AMA1 RON2 block: -6%; Pf growth 96h: -19%[5.75 µM]; NS1 function inh: 3%; HCV inh: inconclusive; SARS PLpro yeast: -3%

Results for Nn1c(SCC(=O)NCCC2=CCCCC2)nnc1-c1cccnc1 ?
Pf growth 48h: 0%; AMA1 RON2 block: 16%; Pf growth 96h: 1%; HCV inh: 28%; SARS PLpro yeast: 1%

How did Cc1ccc2nc(/C(C#N)=N/O)[nH]c2c1 do in these assays?
Pf growth 48h: inconclusive; AMA1 RON2 block: 49%; Pf growth 96h: 13µM*; NS1 function inh: 3%; HCV inh: 21%; SARS PLpro yeast: 8%

Results for CCCCC(=O)N(C)c1c(C)nc2ccc(C(=O)N(C)CCN(C)C)cn12 ?
AMA1 RON2 block: 23%
